Pf growth 48h: Primary qHTS for delayed death inhibitors of the malarial parasite plastid, 48 hour incubation | P. falciparum luciferase growth in erythrocytes, 48 h | 310,000 compounds, 5.9% hits | Potency, µM (doses to about 28.7 µM), without a hit: top-dose activity change, negative = inhibition, usual class: inhibitors; further: on the % scale 0 is the no-effect control and ±100 the full control effect
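First compound was added to culture medium, then infected red cells at 0.1% parasitemia and 2% hematocrit (final). After incubation at 37 C under 5% CO2, luciferase detection reagent was dispensed and light output recorded.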
NS1 function inh: qHTS Assay for Inhibitors of Influenza NS1 Protein Function | 270,000 compounds, 0.4% hits | AID 2326, 2010 | Potency, µM (highest dose often 46.1 µM), for inactives: at the top dose activity, positive = more growth; calls by dose curve; further: actives are rising curves; nearly all actives have a fitted effect of over 50% in size
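Read-out: OD600 growth recovery of NS1-expressing budding yeast. Cells grown overnight at 30C in -URA glucose medium, washed, resuspended and diluted 1:100 in 2% galactose assay medium, pH 6.0. Same strain lacking NS1 served as positive control.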
AMA1-RON2 inh: qHTS for Inhibitors of AMA1-RON; Towards Development of Antimalarial Drug Lead: Primary Screen; Plasmodium falciparum AMA1 (3D7) - RON2 peptide interaction; AlphaScreen AMA1-biotinylated RON2 peptide binding; Potency, µM (titrated, usually from 58.2 µM), inactives show at the highest dose activity change, negative = inhibition, hits mostly inhibitors; 360,000 compounds, 0.2% hits; AID 720542, 2013;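 further: 0% = vehicle wells and -100% = peptide control; nearly all actives have a fitted effect of over 45% in size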
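AMA1 (3D7) with his tag at 25 nM final met compounds first, then biotinylated RON2 peptide at 25 nM; detection used donor plus acceptor beads, 10 µg/mL apiece, read by AlphaScreen after 30 min at room temperature.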
Pf growth 96h: Primary qHTS for delayed death inhibitors of the malarial parasite plastid, 96 hour incubation; P. falciparum luciferase reporter growth, 96 h; Potency, µM (doses to about 28.7 µM), for the others: at the top dose activity change, negative = inhibition, most hits filed as inhibitors; 320,000 compounds, 6.9% hits; further: on the % scale 0 is the no-effect control and ±100 the full control effect
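P. falciparum expressing integrated firefly luciferase grown in erythrocytes (2% hematocrit, 0.05% parasitemia final) with compounds for 96 hours at 37 C, 5% CO2. Growth inhibition read as loss of luminescence after adding luciferase detection reagent.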
Sm TGR inh: qHTS Assay for the Inhibitors of Schistosoma Mansoni Peroxiredoxins. Schistosoma mansoni thioredoxin glutathione reductase (TGR), Q962Y6. purified TGR, DTNB reduction, TNB absorbance 405 nm. Potency, µM (top dose mostly 114 µM), without a hit: at the top dose activity change, negative = inhibition, most hits filed as inhibitors. 360,000 compounds, 3% hits. AID 485364, 2010; further: on the % scale 0 is the no-effect control and ±100 the full control effect; nearly all actives have a fitted effect of over 60% in size
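TGR 20 nM + NADPH 100 uM (dispensed conc.), cpd preinc 15 min RT; start with NADPH (500 uM addition) then DTNB (15 mM addition). Kinetic TNB absorbance, 405 nm filter. Four-parameter Hill fit across titration.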
The depositor's hits bear a star. Most compounds without a hit are left out; they make up all but 11% or so of the library. Unless noted, the call rests on the fitted dose curve; in most records, active means well fitted curve in the direction sought with a large enough effect; inconclusive means small, poorly fitted or top-dose-only effect, or another doubt; inactive means no such curve, though single readings can be large; an effect the other way counts as inactive or inconclusive. Potency means the concentration at half of the fitted maximal effect.

OC[C@@H]1CN(Cc2ccc(F)cc2)C[C@H](n2cnc3c(N4CCN(c5ccccc5)CC4)ncnc32)O1 was read as AMA1-RON2 inh -27.3%.
COc1ccccc1CCNC(=O)c1cc2c(=O)n3cccc(C)c3nc2n1C was read as Sm TGR inh 0.3%.
`COc1ccc(C(=O)NCCc2nnc3ccc(SCC(=O)NCc4ccccc4)nn23)cc1` gave Pf growth 48h 31.8%, NS1 function inh 8.0%, AMA1-RON2 inh 0.0%, Pf growth 96h -5.0% and Sm TGR inh -7.3%.
For CN(C)S(=O)(=O)c1ccc(C(=O)NCC(c2cccs2)N2CCOCC2)cc1 (stereo unspecified) the results were Pf growth 48h inconclusive, AMA1-RON2 inh -21.9%, Pf growth 96h inconclusive and Sm TGR inh 56.2µM*.
Screening O=C(NCCCN=C1NS(=O)(=O)c2ccccc21)c1ccc(F)cc1 returned Pf growth 48h 9.9%, NS1 function inh 1.9%, AMA1-RON2 inh 5.3%, Pf growth 96h -2.0% and Sm TGR inh 0.2%.
Screening O=C(/C=C/c1ccco1)Nc1ccc(S(=O)(=O)N2CCOCC2)cc1 returned Pf growth 48h -28.7%, NS1 function inh 1.5%, AMA1-RON2 inh -1.9%, Pf growth 96h -3.9% and Sm TGR inh inconclusive.
O=C(NCCCN1CCCC1)[C@H](CSCc1ccccc1)N1Cc2ccccc2C1=O was read as Pf growth 48h inconclusive, NS1 function inh 0.8%, AMA1-RON2 inh 0.7%, Pf growth 96h inconclusive and Sm TGR inh -2.8%.
Cc1nc(Cl)nc(N(C)c2ccccc2)c1[N+](=O)[O-] was read as Pf growth 48h 28.5%, NS1 function inh -30.1%, AMA1-RON2 inh -14.2%, Pf growth 96h 44.3% and Sm TGR inh 4.47µM*.
For Cc1ccc(NC(=O)CN(C)Cc2cccs2)cc1Cl the results were Pf growth 48h 36.5%, NS1 function inh -15.6%, AMA1-RON2 inh -15.0%, Pf growth 96h 47.4% and Sm TGR inh -5.1%.
Screening CCOC(=O)C1CCCN(C(=O)c2ccc(-c3ccc([N+](=O)[O-])cc3)o2)C1 (stereo unspecified) returned Pf growth 48h 47.1%, AMA1-RON2 inh inconclusive, Pf growth 96h 2.3% and Sm TGR inh 6.31µM*.
For O=C(Nc1nc(-c2ccccn2)cs1)c1ccc([N+](=O)[O-])o1 the results were Pf growth 48h 2.94µM*, NS1 function inh -1.8%, AMA1-RON2 inh 2.3%, Pf growth 96h 2.33µM* and Sm TGR inh 10µM*.
Screening Cc1ccc2c(CNCc3cccc(Cl)c3)c(C(=O)O)n(Cc3ccc(F)cc3Cl)c2c1 returned Sm TGR inh 0.4%.
For Cc1cc(C)cc(NC(=S)NC2CC3CCCC(C2)N3C2CC2)c1 (stereo unspecified) the results were Pf growth 48h inconclusive, NS1 function inh 2.4%, AMA1-RON2 inh -0.5% and Pf growth 96h -0.5%.
O=C(C1CCN(S(=O)(=O)c2ccc(F)cc2)CC1)N1CC=C(c2ccccc2)CC1 was read as Pf growth 48h 10.4µM*, NS1 function inh -12.5%, AMA1-RON2 inh 1.8%, Pf growth 96h -5.1% and Sm TGR inh inconclusive.
CCOC(=O)c1ccccc1NC(=O)COC(=O)C(CC)Oc1ccccc1 (stereo unspecified) was read as AMA1-RON2 inh 76.3%.
Screening Cc1ccc(C)c(N2CCN(C(=O)CCS(=O)(=O)c3cccc4nonc34)CC2)c1 returned Pf growth 48h inconclusive, NS1 function inh -39.8%, AMA1-RON2 inh -4.4%, Pf growth 96h 14.1% and Sm TGR inh 35.5µM*.
Screening C#CCOCCOCCOCCNc1nc(N2CCN(C(=O)[C@H]([C@@H](C)O)n3cc(CCCCN)nn3)CC2)nc(N2CCN(C(=O)[C@H](CCCCN)n3cc(CCCC)nn3)CC2)n1 returned Pf growth 48h inconclusive, AMA1-RON2 inh -1.3%, Pf growth 96h 56.9% and Sm TGR inh -12.2%.
For COc1ccc(-n2c(C)cc(-c3csc(NC(=O)c4ccc(S(=O)(=O)N(C)C)cc4)n3)c2C)cc1 the results were Pf growth 48h inconclusive, NS1 function inh 5.1%, AMA1-RON2 inh 27.0%, Pf growth 96h 11.7µM* and Sm TGR inh -19.2%.
Screening O=C(Nc1ccccc1)N1CCC(=S)Nc2ccccc21 returned Pf growth 48h -8.2%, NS1 function inh 10.3%, AMA1-RON2 inh 22.8%, Pf growth 96h -5.1% and Sm TGR inh -6.1%.
Screening COc1cc(-c2ccc3c(=O)c4ccccc4sc3c2)cc(OC)c1OC returned AMA1-RON2 inh 0.0%.
CCn1c(/C=C/N(C(C)=O)c2ccccc2)[n+](CC)c2ccc(Cl)cc21 was read as Pf growth 48h 2.08µM*, NS1 function inh 1.0%, AMA1-RON2 inh 6.4%, Pf growth 96h 38.5% and Sm TGR inh 1.2%.
Screening CCOc1ccccc1NC(=O)c1sc2ncn(CC(=O)N3CCOCC3)c(=O)c2c1C returned Pf growth 48h 7.6%, NS1 function inh -3.3%, AMA1-RON2 inh 8.3%, Pf growth 96h 6.1% and Sm TGR inh -16.4%.
For Cc1cccc2cc(CN(Cc3cccnc3)C(=S)NCCCN(C)C)c(=O)[nH]c12 the results were Pf growth 48h inconclusive, NS1 function inh -6.5%, AMA1-RON2 inh 1.2%, Pf growth 96h inconclusive and Sm TGR inh 7.1%.
`CCCCn1c(N)c(N(CC(C)C)C(=O)C2CCN(S(=O)(=O)c3ccc(Cl)cc3)CC2)c(=O)[nH]c1=O` gave Pf growth 48h 9.28µM*, AMA1-RON2 inh 8.4%, Pf growth 96h 9.28µM* and Sm TGR inh -0.7%.
For Cc1ccc(F)c([C@H]2C3C=CCC(c4ccccc4)C3C(=O)N2Cc2ccccc2)c1 (stereo partly specified) the results were Pf growth 48h 11.7µM*, NS1 function inh -6.0%, AMA1-RON2 inh -6.5%, Pf growth 96h inconclusive and Sm TGR inh 11.4%.
Screening CCCCCCCCOC(=O)CCn1[nH]c(=O)c2ccccc2c1=O returned Pf growth 48h inconclusive, NS1 function inh -146.8%, AMA1-RON2 inh -12.5%, Pf growth 96h 10.4µM* and Sm TGR inh 8.3%.
Cc1ccc(S(=O)(=O)N2CCCCC2)cc1NC(=O)Cc1c[nH]c2ccccc12 was read as Pf growth 48h inconclusive, NS1 function inh 10.2%, AMA1-RON2 inh -2.8%, Pf growth 96h 5.22µM* and Sm TGR inh -0.6%.
For Cc1cccc(C(=O)OCC(=O)NC(=O)c2ccccc2)c1O the results were Pf growth 48h 35.0%, AMA1-RON2 inh -2.3%, Pf growth 96h -3.7% and Sm TGR inh 50.1µM*.

Assay outcomes as filed in PubChem BioAssay.
